Laboratory results reported in the antibiotic and cytotoxicity screens of Wong et al. (2023).
Out of some 39,000 compounds screened, about 3,300 (8.5%) were called active. The full list was thinned out, with actives kept by preference.

Each compound was assayed on HepG2 (assay: cytotoxicity call (relative viability < 0.9)). Conditions: 10 µM.

| SMILES | cytotoxicity call |
| --- | --- |
| O=C(O)c1ccc2nc(O)c(=O)[nH]c2c1 | inactive |
| C[C@@H]1CN([C@H](C)CO)C(=O)c2cc(NC(=O)Nc3ccc(C(F)(F)F)cc3)ccc2O[C@@H](C)CCCCO[C@@H]1CN(C)S(=O)(=O)c1ccc(Cl)cc1 | inactive |
| CC(C)NC(=O)Nc1ccc2c(c1)C(=O)N([C@H](C)CO)C[C@@H](C)[C@H](CN(C)C(=O)Nc1ccc(C(F)(F)F)cc1)OCCCC[C@@H](C)O2 | inactive |
| Cc1ccc(S(=O)(=O)N2C[C@H](O)COC[C@@H]3O[C@@H](CC(=O)NCc4ccc(Cl)c(Cl)c4)CC[C@H]32)cc1 | inactive |
| C[C@@H]1CN([C@H](C)CO)C(=O)Cc2cc(NC(=O)Nc3ccc(F)cc3)ccc2O[C@@H]1CN(C)CC1CCCCC1 | active |
| COCCCNC(=O)C[C@H]1SC(=N)NC1=O | inactive |
| C[C@H]1CC(=O)Nc2c1c(N)nn2C | inactive |
| COc1ccc(NC(=O)Nc2ccc3c(c2)C(=O)N([C@H](C)CO)C[C@@H](C)[C@H](CN(C)Cc2ccc(Cl)c(Cl)c2)OCCCC[C@@H](C)O3)cc1 | active |
| C[C@@H](NC(=O)c1ccccc1)C(=O)NN | inactive |
| O=C(CN1CCOC1=O)N1CCC2(CCC(=O)N(CCCn3ccnc3)C2)CC1 | inactive |
| Cc1ccc(S(=O)(=O)N(C)C[C@H]2OCCCC[C@@H](C)Oc3ccc(NC(=O)Nc4c(C)noc4C)cc3C(=O)N([C@H](C)CO)C[C@@H]2C)cc1 | inactive |
| O=C(C[C@@H]1CC[C@@H]2[C@H](COC[C@H](O)CN2S(=O)(=O)c2ccc(Cl)cc2)O1)N[C@@H]1CCN(Cc2ccccc2)C1 | active |
| C[C@H](CO)N1C[C@H](C)[C@H](CN(C)Cc2ccccc2)OCc2ccccc2-c2c(n(C)c3ccccc23)C1=O | inactive |
| CCCNC(=O)N(C)C[C@@H]1Oc2cc(C#Cc3ccccn3)ccc2S(=O)(=O)N([C@H](C)CO)C[C@H]1C | inactive |
| COc1ccc(C[C@H](N)C(=O)N[C@H]2[C@@H](O)[C@H](n3cnc4c(N(C)C)ncnc43)O[C@@H]2CO)cc1 | active |
| CC(=O)Nc1ccc(OC(C)=O)cc1 | inactive |
| C[C@@H]1CCCCO[C@H](CN(C)C(=O)CCCN(C)C)[C@H](C)CN([C@@H](C)CO)C(=O)c2cc(NC(=O)Nc3ccc(C(F)(F)F)cc3)ccc2O1 | inactive |
| C[C@H](CO)N1C[C@H](C)[C@H](CN(C)S(=O)(=O)c2cn(C)cn2)Oc2cc(C3=CCCCC3)ccc2S1(=O)=O | inactive |
| C[C@@H]1CCCCO[C@@H](CN(C)S(=O)(=O)c2ccccc2)[C@H](C)CN([C@H](C)CO)C(=O)c2cc(NC(=O)Nc3ccc(C(F)(F)F)cc3)ccc2O1 | inactive |
| CC(C)NC(=O)N(C)C[C@H]1Oc2ccc(NC(=O)Nc3ccc4c(c3)OCO4)cc2C(=O)N([C@@H](C)CO)C[C@H]1C | inactive |
| Cc1noc(C)c1S(=O)(=O)Nc1cccc2c1O[C@H](CN(C)C(=O)NC1CCCCC1)[C@H](C)CN([C@@H](C)CO)C2=O | inactive |

| SMILES | cytotoxicity call |
| --- | --- |
| CO[C@H]1C[C@@H]2CC[C@@H](C)[C@@](O)(O2)C(=O)C(=O)N2CCCC[C@H]2C(=O)O[C@H]([C@H](C)C[C@@H]2CC[C@@H](OCCO)[C@H](OC)C2)CC(=O)[C@H](C)/C=C(\C)[C@@H](O)[C@@H](OC)C(=O)[C@H](C)C[C@H](C)/C=C/C=C/C=C/1C | inactive |
| CC(C)(C)[S@@](=O)N1Cc2cc(C(=O)NCC(F)(F)F)nc(-c3cccc(-c4cccc(F)c4)c3)c2[C@H]1CCO | inactive |
| C[C@@H]1CN([C@@H](C)CO)C(=O)c2cc(NC(=O)Nc3ccccc3)ccc2O[C@@H](C)CCCCO[C@@H]1CN(C)CC1CCCCC1 | active |
| COc1ccc(S(=O)(=O)N(C)C[C@H]2Oc3ccc(NC(=O)CCCN(C)C)cc3C(=O)N([C@@H](C)CO)C[C@@H]2C)cc1 | inactive |
| COc1ccc(NC(=O)O[C@H]2[C@@H]3OC(=O)[C@@H](Cc4ccc5ccccc5c4)C/C=C/C[C@H](Cc4ccc5ccccc5c4)C(=O)O[C@H]3[C@@H](OC)O[C@@H]2CO)cc1 | active |
| C[C@@H]1CCCCO[C@@H](CN(C)Cc2ccc(Cl)c(Cl)c2)[C@@H](C)CN([C@H](C)CO)C(=O)c2cc(NC(=O)CCC(F)(F)F)ccc2O1 | inactive |
| CCOC(=O)CCCCCC(=O)Nc1ccc2c(c1)C(=O)N([C@@H](C)CO)C[C@H](C)[C@H](CN(C)S(C)(=O)=O)O2 | inactive |
| C[C@@H]1CCCCO[C@@H](CN(C)S(C)(=O)=O)[C@@H](C)CN([C@H](C)CO)C(=O)c2cc(NS(=O)(=O)c3cccs3)ccc2O1 | inactive |
| COc1ccc(NC(=O)Nc2ccc3c(c2)C(=O)N([C@@H](C)CO)C[C@H](C)[C@@H](CN(C)S(=O)(=O)c2ccc(C)cc2)OCCCC[C@@H](C)O3)cc1 | active |
| CCN1CCN(C2=C(NS(=O)(=O)c3ccc(Br)s3)C(=O)c3ccccc3C2=O)CC1 | active |
| COc1cccc(S(=O)(=O)Nc2ccc3c(c2)[C@H]2C[C@@H](CC(=O)NC4CCCCC4)O[C@@H](CO)[C@H]2O3)c1 | inactive |
| C[C@H](CO)N1C[C@H](C)[C@@H](CN(C)C(=O)Nc2ccc3c(c2)OCO3)Oc2ncc(-c3cccnc3)cc2C1=O | inactive |
| C[C@@H]1CN([C@@H](C)CO)C(=O)Cc2cc(NC(=O)Cc3cn(C)c4ccccc34)ccc2O[C@@H]1CN(C)S(C)(=O)=O | inactive |
| COc1ccc(NC(=O)N(C)C[C@H]2OCCCC[C@H](C)Oc3ccc(NS(=O)(=O)c4cccs4)cc3C(=O)N([C@H](C)CO)C[C@@H]2C)cc1 | inactive |
| CN1C2CCC1CC(OC(=O)c1c[nH]c3ccccc13)C2.Cl (configuration not stated) | inactive |
| COc1ccccc1C(=O)Nc1ccc2c(c1)C(=O)N(C)[C@H]1CC[C@H](CC(=O)NCc3ccc(Cl)c(Cl)c3)O[C@@H]1CO2 | active |
| COc1ccccc1S(=O)(=O)N(C)C[C@H]1OCc2cn(nn2)CCCC(=O)N([C@H](C)CO)C[C@@H]1C | inactive |
| COc1cccc(S(=O)(=O)N2C[C@H](O)COC[C@H]3O[C@@H](CC(=O)NCCCN4CCOCC4)CC[C@@H]32)c1 | inactive |
| COc1ccc(NC(=O)Nc2ccc3c(c2)C(=O)N([C@@H](C)CO)C[C@@H](C)[C@@H](CN(C)Cc2ccc(C(F)(F)F)cc2)OCCCC[C@@H](C)O3)cc1 | inactive |
| C[C@@H]1CN([C@@H](C)CO)C(=O)c2cccc(NC(=O)c3nc4ccccc4s3)c2O[C@H]1CN(C)C(=O)Nc1ccc(F)cc1 | inactive |
| C[C@@H]1CCCCO[C@@H](CN(C)Cc2ccc(Cl)c(Cl)c2)[C@H](C)CN([C@H](C)CO)C(=O)c2cc(NC(=O)CCC(F)(F)F)ccc2O1 | inactive |

| SMILES | cytotoxicity call |
| --- | --- |
| C[C@H]1CN([C@@H](C)CO)C(=O)c2cccc(NC(=O)Nc3ccc(C(F)(F)F)cc3)c2O[C@H]1CN(C)Cc1ccc2c(c1)OCO2 | inactive |
| O=C(NCc1nc2ccccc2[nH]1)C1=C[C@@H](c2ccc(Br)cc2)C[C@@H](OCc2ccc(CO)cc2)O1 | active |
| C[C@H](CO)N1C[C@H](C)[C@@H](CN(C)S(C)(=O)=O)Oc2ccc(NS(=O)(=O)c3ccc(F)cc3)cc2C1=O | inactive |
| O=C(CCCCCNC(=O)OCc1ccc(CO[C@@H]2C[C@H](c3ccc(Br)cc3)C=C(C(=O)N3CCN(Cc4ccccc4)CC3)O2)cc1)NO | inactive |
| C[C@@H]1CCCCO[C@H](CN(C)S(C)(=O)=O)[C@H](C)CN([C@@H](C)CO)C(=O)c2cc(NS(C)(=O)=O)ccc2O1 | inactive |
| C[C@@H]1CN([C@@H](C)CO)C(=O)c2cc(NC(=O)C3CCCCC3)ccc2O[C@@H](C)CCCCO[C@H]1CN(C)CC1CCCCC1 | active |
| C[C@H](CO)N1C[C@H](C)[C@@H](CN(C)S(=O)(=O)c2cn(C)cn2)Oc2c(NS(=O)(=O)c3cccs3)cccc2C1=O | active |
| C[C@H](CO)N1C[C@H](C)[C@@H](CN(C)CC2CCCCC2)Oc2c(NC(=O)Nc3ccc(C(F)(F)F)cc3)cccc2C1=O | inactive |
| Cc1[nH]c(=O)[nH]c(=O)c1CCC(=O)O | inactive |
| C[C@H]1CN([C@@H](C)CO)C(=O)c2cccc(NC(=O)C3CCCCC3)c2O[C@H]1CN(C)Cc1ccc(Cl)c(Cl)c1 | inactive |
| CS(=O)(=O)N1CCCn2c(nc(CNC(=O)CC3CC3)cc2=O)C1 | inactive |
| COc1ccccc1CN(C)C[C@H]1OCc2ccccc2-c2c(n(C)c3ccccc23)C(=O)N([C@@H](C)CO)C[C@@H]1C | inactive |
| C[C@@H]1CN([C@@H](C)CO)C(=O)Cc2cc(NC(=O)Cc3cn(C)c4ccccc34)ccc2O[C@@H]1CN(C)C(=O)Nc1ccc(C(F)(F)F)cc1 | inactive |
| COc1ccc(S(=O)(=O)N2C[C@@H](O)COC[C@@H]3O[C@H](CC(=O)NCCCN(C)C)CC[C@H]32)cc1 | inactive |
| Cn1cc(S(=O)(=O)N2CCN(Cc3ccccc3)CC2)c(=O)n(C)c1=O | inactive |
| COc1ccc(NC(=O)N(C)C[C@@H]2OCCCC[C@@H](C)Oc3ccc(NC(=O)CCC(F)(F)F)cc3C(=O)N([C@@H](C)CO)C[C@H]2C)cc1 | inactive |
| C[C@H](CO)N1C[C@H](C)[C@H](CN(C)Cc2ccccc2)OCCCC[C@H](C)Oc2ccc(NS(=O)(=O)c3ccc(Cl)cc3)cc2C1=O | inactive |
| C[C@H](CO)N1C[C@H](C)[C@H](CN(C)C(=O)Nc2cccc3ccccc23)Oc2ccc(NC(=O)Cc3cn(C)c4ccccc34)cc2C1=O | inactive |
| COC(=O)CSc1cc(C)nc(N)n1 | inactive |
| COC1C(=O)C2(C)C(OC)CC3OCC3(OC(C)=O)C2C(OC(=O)c2ccccc2)C2(O)CC(OC(=O)C(O)C(NC(=O)OC(C)(C)C)c3ccccc3)C(C)=C1C2(C)C (configuration not stated) | active |
